This passage reports IC50 results from PubChem BioAssay AID624351 (Southern Research Specialized Biocontainment Screening …, 2012).

As usually defined, the IC50 is the concentration that gives 50% inhibition.

SMILES strings stand for the structures. In all, about 2,400 compounds went through this assay and about 1,400 (58%) were called active.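 The calls were made as follows: active = inhibition of 30% or more at any tested dose; inconclusive = primary hits over the limit that were never retested; inactive = the rest.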 The set was probably picked from earlier hits. This is one part of the list.

The nature of the assay: ADP Hunter readout inhibition without MgcRacGAP – biochemical, coupled enzyme counter-screen, artefact control for MgcRacGAP inhibitor project, dose response (AID 624351).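 Also: signal is the ADP detection kit reading of free GDP without any GAP enzyme.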 The note with it: fluorescence, no MgcRacGAP; series mostly up to 80 µM. (A counterscreen serves to expose hits that act by an unwanted route or on another target.)
For `CC(C)CC(=O)N1CCN(Cc2cccc([N+](=O)[O-])c2)CC1`, the IC50 result is “inactive”.
Next, `CC1=CC(c2ccccc2)NC(=S)N1` (stereo unspecified): “inactive”.
Next, `Cc1cccn2c(=S)[nH]nc12`: 13.4 µM (active).
Next, `CC1=NN(c2ccccc2)C(=O)/C1=C/C=C/c1ccc(N(C)C)cc1`: “inactive”; `Nc1ccc(C(=O)N/N=C/c2ccc(N3CCOCC3)s2)cc1`: 19.5 µM (active).
For the molecule `CC(=O)N1CCN(c2ccc(NCc3ccc(F)cc3)cc2)CC1`, the IC50 was 10.9 µM (active).
On to `Oc1ccc(/C=N/Nc2ncnc3nc[nH]c23)cc1`, for which the IC50 was 13.2 µM (active).
Next, `c1ccc(CCNCCCOc2cccc3ccccc23)cc1`: “inactive”; `COc1ccc(CN2CCCC(C(=O)N3CCCC3)C2)cc1` (stereo unspecified): “inactive”.
In the case of `CCn1c2ccccc2c2cc(NC(=O)CNC)ccc21`, the IC50 result is “inactive”.
Regarding `CCc1cc(/C(Cc2csc(C)n2)=N/O)c(O)cc1O`, the IC50 was 33.2 µM (active).
As for `Cc1ccn2c(Nc3ccc4c(c3)OCO4)c(-c3ccc(O)cc3)nc2c1`, the IC50 is 32.4 µM (active).
Turning to `Cn1c(=O)[nH]c(N)c(Br)c1=O`, the IC50 result is “inactive”.
Turning to `COc1ccc(NC2=NCCC2)cc1`, the IC50 result is “inactive”.
The same measure for `COc1cc(/C=N/Nc2cccc3cccnc23)cc(OC)c1O`: “inactive”; for `Cc1cc(OCCCN2CCN(Cc3ccccc3)CC2)ccc1[N+](=O)[O-]`: “inactive”; for `CCN(CC)CC(C)(C)C(=O)/C=C/c1ccc(/C=C/C(=O)C(C)(C)CN(CC)CC)cc1`: “inactive”.
The same measure for `CN(C)c1ccc2cc(S(=O)(=O)O)cc(O)c2c1`: 75 µM (active).
Take `CC(C)c1ccc(CNc2ccc(N3CCOCC3)cc2)cc1`: the IC50 is 7.52 µM (active).
For `C=CCc1cc(C=Nc2ccc(N3CCOCC3)cc2)cc(OCC)c1O`, the IC50 was 14.6 µM (active).
As for `O=C(CNCc1ccccn1)N1CCc2ccccc2C1`, the IC50 entry is “inactive”.
For `O=C(CNC(=O)c1ccccc1Br)N/N=C/c1ccc(O)cc1`, the IC50 was 54.3 µM (active).
For `CCOc1cc(/C=N\NC(=O)c2c(C)nc3ccccn23)ccc1O`, the IC50 was 83.5 µM (active).
`CC(C)n1cc(/C=N/Nc2ccc(Cl)c(C(=O)O)c2)c2ccccc21`: the IC50 entry is “inactive”.
The same measure for `O=c1oc2ccccc2c2c1C(c1ccc(Cl)cc1)Nc1ccc3ccccc3c1-2` (stereo unspecified): “inactive”; for `C/C=C(\C)CN1CCN(c2ccc(C)cc2)CC1`: “inactive”.
Next, `COc1cc(/C=N/NC(=O)CC2C(=O)NN=C2C)ccc1O` (stereo unspecified): 59.1 µM (active).
With `COc1ccc(N2CCN(CC(O)COC(c3ccc(F)cc3)c3ccc(F)cc3)CC2)cc1` (stereo unspecified), the IC50 entry is “inactive”.
With `O=C(O)c1cccc(N2C(=O)/C(=C/c3ccc(SCc4ccc(Cl)cc4)o3)SC2=S)c1`, the IC50 entry is “inactive”.
`c1ccc(CNc2ccc(N3CCOCC3)cc2)cc1`: the 50% inhibitory concentration (IC50) was 5.39 µM (active).
The same measure for `CCOc1cc(/C=N/n2cnnc2)ccc1O`: 34 µM (active); for `O=C1CCC(C2CCc3cc(O)ccc3C2)C1` (stereo unspecified): 77.7 µM (active).
Next, `O=C1C(=C(I)I)c2ccccc2-c2ccccc21`: “inactive”; `COc1cc(/C=C/C(=O)OCC(=O)N(CC(C)C)c2c(N)n(Cc3ccccc3)c(=O)[nH]c2=O)ccc1O`: 61.2 µM (active).
Next, `O=C(O)c1cc(N2N=C(C(F)(F)F)/C(=C/C=C/c3ccco3)C2=O)ccc1Cl`: “inactive”; `Oc1ccc(/C=N/Nc2ncnc3c2ncn3Cc2ccccc2)cc1O`: 40.7 µM (active).
Consider `COc1cc(/C=C/C(=O)OCC(=O)NCCC2=CCCCC2)ccc1O`, for which the IC50 was 51.8 µM (active).
The same measure for `c1ccc(-c2ccccc2OCCN2CCOCC2)cc1`: “inactive”; for `COc1ccc(/C=N/NC(=O)c2cc[n+]([O-])cc2)cc1O`: 35.3 µM (active).
Take `CCS(=O)(=O)c1cc([N+](=O)[O-])c(Sc2ccccc2N)s1`: the IC50 result is “inactive”.
For the molecule `CCOc1ccccc1NC(=O)C(NCCN(C)C)c1ccccc1` (stereo unspecified), the IC50 entry is “inactive”.
The same measure for `COc1cc(/C=N/NC(=O)c2cc[n+]([O-])cc2)ccc1O`: 35.7 µM (active).
As for `Cc1cs/c(=N\N=C\c2ccc(O)cc2)n1Cc1ccco1`, the IC50 was 25.9 µM (active).
With `Nc1ccccc1SSc1ccccc1N`, the IC50 entry is “inactive”.
Take `CN(C)CCO/N=C(\c1ccc(Br)cc1)c1cccnc1`: the IC50 result is “inactive”.
Next, `CCOc1cc(/C=C2\CN(C)C/C(=C\c3ccc(O)c(OCC)c3)C2=O)ccc1O`: 43.5 µM (active); `Cc1ccc(Nc2n[nH]c(=S)s2)cc1F`: 50.3 µM (active).
Next, `CCOc1cc(/C=C2\CN(CC)C/C(=C\c3ccc(O)c(OCC)c3)C2=O)ccc1O`: 61.9 µM (active).
The same measure for `N=C1/C(=C\c2ccc(Br)o2)C(=O)N=C2SC(CC(=O)N3CCCCC3)=NN12`: “inactive”; for `Nc1ccc2nc(CCCCc3nc4ccccc4[nH]3)[nH]c2c1`: 59.4 µM (active).
On to `CN(C)c1ccc(O)c2c1CC1CC3[C@@H](N(C)C)C(=O)C(C(N)=O)=C(O)[C@]3(O)C(=O)C1=C2O` (stereo partly specified), for which the IC50 entry is “inactive”.
Next, `COc1ccc(C2CC(c3ccc4ccccc4c3)=NN2C(=O)CNC2CCCCC2)cc1` (stereo unspecified): “inactive”; `O=C(c1cccnc1)N1CCN(Cc2cccc(Br)c2)CC1`: “inactive”.
Turning to `CC(C)C1N=C2c3ccccc3N=C(SCC(=O)c3ccc(O)c(O)c3)N2C1=O` (stereo unspecified), the IC50 was 34.7 µM (active).
The same measure for `CN1CCN(CCOCCOc2ccc(Br)cc2Cl)CC1`: “inactive”; for `O=C(c1ccc(OCCN2CCCCC2)cc1)c1c(-c2ccc(O)cc2)sc2cc(O)ccc12`: 31.6 µM (active).
As for `COc1cc(/C=N/NC2=NCCCCC2)ccc1O`, the IC50 was 27.6 µM (active).
For `CC(=O)c1ccc(NC(=S)Nc2ccc3[nH]c(=O)[nH]c3c2)cc1`, the IC50 entry is “inactive”.
Regarding `COc1ccc(O/C(=N\S(=O)(=O)c2ccccc2)c2ccccc2)cc1`, the IC50 was 46.1 µM (active).
Next, `Nc1ccc(-c2nc3ccc(N)cc3s2)cc1`: 75.8 µM (active); `CN(C1CCCCC1)S(=O)(=O)c1cccc2nsnc12`: “inactive”; `Cc1ccc(NCc2ccco2)cc1C`: “inactive”.
The same measure for `C=CCNC(=S)N1CCN(Cc2ccc3c(c2)OCO3)CC1`: “inactive”.
Next, `Nc1ccc2c(c1)OC1(CCCC1)O2`: 26 µM (active).
For the molecule `Oc1cccc2c(NC(=S)Nc3ccc(OC(F)F)cc3)cccc12`, the concentration for half-maximal inhibition (IC50) is 83.5 µM (active).
Next, `C[n+]1c2cc(N)ccc2cc2ccc(N)cc21`: “inactive”; `O=C(CCCCCNC(=O)c1ccccc1)N/N=C/c1ccc(O)cc1O`: 71 µM (active); `CCOC(=O)c1sc(=S)[nH]c1C`: 46 µM (active).
Next, `CS(=O)(=O)Cc1nc2ccccc2oc1=O`: 74.1 µM (active).
In the case of `Oc1ccc(-c2csc(-c3cccnc3)n2)c(O)c1`, the IC50 was 43.4 µM (active).
Next, `Cc1c(O)ccc2c3c(c(=O)oc12)CCCC3`: 23.7 µM (active); `CN(C)c1ccc(/C=N/N2CCN(Cc3ccccc3Cl)CC2)cc1`: 71 µM (active); `COc1ccc2nc(/N=C(\N)NC(=O)N3c4ccccc4Sc4ccccc43)nc(C)c2c1`: “inactive”.
The same measure for `Cc1c(NC(=S)N/N=C/c2ccc(O)cc2)c(=O)n(-c2ccccc2)n1C`: 68.4 µM (active); for `O=C1/C(=C/c2ccc(O)c(O)c2)Oc2cc(O)ccc21`: 28.2 µM (active); for `S=c1[nH]cc2cnccn12`: 72.1 µM (active).
The same measure for `COc1ccc(NC(=O)/C(Cl)=C(/Cl)S(=O)Cc2ccc(Cl)cc2)cn1` (stereo unspecified): “inactive”.
Regarding `Oc1ccc(/C=N/Nc2nc(N3CCCC3)nc(N3CCCC3)n2)cc1O`, the IC50 was 48.3 µM (active).
For the molecule `COc1cc(/C=N/NC(=O)c2cc(-c3ccccc3OC(C)C)nc3ccccc23)ccc1O`, the IC50 result is “inactive”.
On to `O=C(CCCC(=O)c1ccccc1)Nc1ccc(O)cc1`, for which the half-inhibitory concentration (IC50) was 18.2 µM (active).
`Cc1ccc(/C=N/Nc2ccc(C(=O)O)cc2)s1`: the IC50 was 79.7 µM (active).
The same measure for `COc1cc(CC(=O)OCC(=O)Nc2ccc(N(C)C)cc2)cc(OC)c1OC`: 68 µM (active); for `CCCS(=O)(=O)N1CCN(C2Cc3ccccc3C2)CC1`: “inactive”.
On to `COc1cc(/C=N/NC(=O)c2c(-c3ccccc3)noc2C)ccc1O`, for which the IC50 was 50.7 µM (active).
The same measure for `CCOCCCNC(=O)/C(C#N)=C/c1ccc([N+](=O)[O-])o1`: “inactive”; for `Cc1ccn2c(=S)[nH]nc2c1`: 46.7 µM (active); for `O=C(NC(NC(=S)Nc1ccc(Cl)c(Cl)c1)C(Cl)(Cl)Cl)c1ccco1` (stereo unspecified): “inactive”.
In the case of `COc1ccccc1-c1cn[nH]c1-c1ccc(O)cc1O`, the IC50 is 51.4 µM (active).
Next, `O=C(CCc1ccc(O)c(O)c1)N/N=C/c1ccc2c(c1)OCO2`: “inactive”.
Next, `O=S(=O)(c1ccc2ccccc2c1)N1CCN(C2CCN(Cc3ccccc3)CC2)CC1`: “inactive”.
With `COc1cc(/C=N/Nc2ccccn2)cc(OC)c1O`, the IC50 is 28.6 µM (active).
With `Cc1ncc(CO)c(/C=N/Nc2ccc(C(F)(F)F)cn2)c1O`, the IC50 entry is “inactive”.
Next, `CN(C)c1ccc(NC(=O)CCN2C(=O)c3cccc([N+](=O)[O-])c3C2=O)cc1`: 72.7 µM (active).
On to `Cc1ccccc1C(=O)Nc1ccc(N2CCCC2)cc1`, for which the IC50 is 70.8 µM (active).
The same measure for `CCOC(=O)CSC1=NC(=O)/C(=C\c2ccc(OC(C)=O)cc2)S1`: “inactive”; for `COc1ccc(NS(=O)(=O)c2cccc(C(=O)NN=Cc3ccc(O)c(OC)c3)c2)cc1`: “inactive”; for `Nc1ccc2nc(N)sc2c1`: 11 µM (active).
Regarding `CCOc1cc(/C=N/NC(=O)CCc2n[nH]c(=O)[nH]c2=O)ccc1O`, the IC50 was 55.6 µM (active).
Next, `N#Cc1c(Nc2ccccc2)s[nH]c1=O`: “inactive”.
In the case of `Oc1ccc(C=NNc2ccccn2)c(O)c1`, the IC50 is 20.8 µM (active).
The same measure for `CCN1CCN(c2ccc(N=Cc3ccccc3O)cc2)CC1`: 24.5 µM (active); for `COCCCNc1nc(=S)[nH]c2cc(OC)c(OC)cc12`: 74.1 µM (active); for `COc1cc(/C=N/Nc2ncc(C(F)(F)F)cc2Cl)cc(OC)c1O`: “inactive”.
Next, `O=C(CCl)NCCN1C(=O)S/C(=C\c2cccnc2)C1=O`: “inactive”; `COC(=O)C1C(O)=C(C=Nc2ccc(N)cc2)C(=O)CC1(C)C` (stereo unspecified): 57.5 µM (active).
As to `CC1(C)O[C@@H]2[C@H](O1)[C@@H](COS(=O)(=O)O)O[C@H]2n1c(=S)[nH]c2c(=O)[nH]c(N)nc21`, the IC50 is 55.7 µM (active).
With `CCN(CC)c1ccc(NS(=O)(=O)c2ccc(-c3ccc(=O)[nH]n3)o2)c(C)c1`, the IC50 entry is “inactive”.
The same measure for `C=CCNCC(O)COc1ccc(C(C)=O)cc1OC` (stereo unspecified): “inactive”; for `COc1cc(-c2nc3ccc(C)cn3c2Nc2ccc3c(c2)OCCO3)ccc1O`: 34.4 µM (active); for `COc1ccc(Br)cc1CNc1ccc(O)cc1`: 54 µM (active).
The same measure for `O=[N+]([O-])c1cccc(/C=N/n2c(-c3cccnc3)n[nH]c2=S)c1`: 24.9 µM (active).
